Most compounds without a hit are left out; they make up all but 19% or so of the library.
ELG1 repair inh = qHTS screen for small molecules that inhibit ELG1-dependent DNA repair in human embryonic kidney (HEK293T) cells expressing luciferase-tagged ELG1; HEK293T ELG1-luciferase reporter, luminescence, 16 h; DNA damage induced by 5-fluorouridine; actives 2.3% (n = 330,000); Potency, µM (series often up to 46.1 µM), for inactives: at the top dose activity change, negative = inhibition, actives largely listed as inhibitors; note: potency is the fitted concentration of half-maximal effect; nearly all actives have a fitted effect of over 55% in size
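Step one: seed 2,000 cells per well. Step two: pin-transfer compound or DMSO alongside 5-fluorouridine. Step three: incubate 16 hr, 37 °C, 5% CO2. Step four: add ONE-Glo, wait 30 min, read luminescence.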
IL1B secr inh = qHTS for Inhibitors of Inflammasome Signaling: IL-1-beta AlphaLISA Primary Screen. THP-1 LPS/ATP IL-1B secretion, AlphaLISA, 16 h; hits give low values. activity change, % at 57.5 µM. actives 4.7% (n = 360,000); in the data active = activity change below about -50%; inconclusive = mostly about -30% to -49%
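Secreted IL-1B measured by AlphaLISA bead assay after 16 h compound exposure of THP-1 cells; compounds (final up to 57.5 uM) added 1 h before LPS (250 ng/mL) and ATP (1.25 mM) stimulation; lower signal means less secretion.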
HT1080 IDH1KD tx = qHTS for induction of synthetic lethality in tumor cells producing 2HG: qHTS for the HT-1080-IDH1KD cell line; HT-1080 IDH1 knockdown viability, ATP luminescence, 48 h; Potency, µM (doses to about 46.1 µM), without a hit: at the top dose activity, negative = toxicity, hits mostly cytotoxic; actives 2% (n = 360,000); AID 686971, 2013;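 note: potency is the fitted concentration of half-maximal effect; 0% = DMSO wells and -100% = cell-free medium wells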
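In this qHTS, HT-1080 cells depleted of IDH1 are exposed for 48 h at 37 °C to compound titrations. Toxicity is scored from CellTiter-Glo luminescence, with DMSO as full viability and medium alone as none.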
TDP1 cell CPT = qHTS for Inhibitors of human tyrosyl-DNA phosphodiesterase 1 (TDP1): qHTS in cells in presence of CPT. Potency, µM (series often up to 46.2 µM), inactives show at the top dose activity change, negative = growth inhibition, most hits filed as inhibitors. actives 12% (n = 420,000). chicken DT40 Tdp1-/-;hTDP1 cells + 20 nM CPT, ATP luminescence, 48 h; note: potency is the fitted concentration of half-maximal effect; nearly all actives have a fitted effect of over 55% in size
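Cell growth measured by CellTiter-Glo luminescence after a minimum 48 h, 37 C compound exposure with 20 nM CPT in Tdp1-knockout DT40 cells stably expressing hTDP1, seeded 400/well; qHTS titration format.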
HT1080-NT tox = qHTS for induction of synthetic lethality in tumor cells producing 2HG: qHTS for the HT-1080-NT fibrosarcoma cell line; HT-1080-NT fibrosarcoma viability, CellTiter-Glo ATP luminescence, 48 h; Potency, µM (top dose mostly 46.1 µM), for the others: top-dose activity, negative = less viability, most hits filed as cytotoxic; actives 1.6% (n = 360,000);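 note: NT is the 2HG producing partner of a matched IDH1 knockdown line; potency is the fitted concentration of half-maximal effect; 0% = DMSO-treated cells and -100% = media-only wells without cells; nearly all actives have a fitted effect of over 55% in size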
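Viability by CellTiter-Glo luminescence after 48 h compound exposure at 37C of HT-1080-NT cells (750/well, RPMI, 5% FBS). % activity scaled between DMSO wells and medium-only wells, then curve-fitted and categorized by curve class.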
TDP1 cell noCPT = qHTS for Inhibitors of human tyrosyl-DNA phosphodiesterase 1 (TDP1): qHTS in cells in absence of CPT; Potency, µM (highest dose often 46.2 µM), without a hit: at the top dose activity change, negative = growth inhibition, hits mostly inhibitors; AID 686978, 2013; DT40 Tdp1-/- hTDP1 cells, no CPT, ATP luminescence, 48 h; actives 15% (n = 420,000); note: potency is the fitted concentration of half-maximal effect; nearly all actives have a fitted effect of over 55% in size
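Chicken DT40 Tdp1-/- cells complemented with human TDP1, screened without camptothecin (DMSO vehicle only), 400 cells/well. Compounds pin-transferred, cells incubated at 37 °C for at least 48 hr. Growth read as ATP-dependent luminescence (CellTiter-Glo, 30 min at RT).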
Starred values were filed as active, the others as inactive; ? = inconclusive; . = no result given; [ ] = dose if it differs, or a comment. Unless noted, calls come from the whole dose curve; as a rule, active = well fitted curve in the direction sought with a large enough effect; inconclusive = small, poorly fitted or top-dose-only effect, or another doubt; inactive = no such curve, though single readings can be large; an effect the other way counts as inactive or inconclusive. Unless noted, % is set by controls: 0 for no effect and ±100 for the full control effect.

SMILES	ELG1 repair inh	IL1B secr inh	HT1080 IDH1KD tx	TDP1 cell CPT	HT1080-NT tox	TDP1 cell noCPT
CCCc1cc(=O)c2c(O)ccc(OC)c2o1	-7%	-8	-6%	0%	-8%	-17%
COc1ccc(CCNC(=O)CCCCCNc2nc(=S)[nH]c3ccccc23)cc1OC	?	-9	-5%	?	-3%	18µM*
NC(c1csc(NC(=O)Nc2ccccc2Cl)n1)C1CCCCC1 (stereo not given)	.	0	?	23µM*	?	16µM*
COc1ccc(C(=O)c2sc(Nc3ccccc3)nc2C)cc1	-5%	-70*	?	?	-18%	?
CCOc1ccc(C2c3c(-c4ccccc4O)n[nH]c3C(=O)N2Cc2cccnc2)cc1OC (stereo not given)	.	.	.	-21%	.	6%
Cc1ccc2c(C(=O)CNc3nncs3)c(C)[nH]c2c1	28%	?	8%	-5%	14%	-8%
O=C(CCSc1nc2ccccc2o1)Nc1ccccc1	7%	17	10%	1%	7%	-25%
Clc1ccc(/C(Cc2nc3ccccc3[nH]2)=N\Nc2ccccc2)cc1	?	-84*	?	?	?	?
O=C1NC(=NCc2ccccc2)S/C1=C/c1ccc(O)cc1	?	-76*	?	?	?	12µM*
CCOC(=O)[C@H](CS)NCCN[C@@H](CS)C(=O)OCC	.	.	.	2%	.	-7%
COc1cc(NC(=O)C[n+]2ccc(C(=O)c3ccccc3)cc2)cc(OC)c1	?	-21	-2%	23µM*	1%	13µM*
COc1ccc2c(c1)c(C(=O)CN1CCc3ccccc3C1)c(C)n2C	-22%	1	-10%	?	-1%	21µM*
Cc1c(O)ccc2c(-c3ccccc3)cc(=O)oc12	?	24	7%	13µM*	0%	15µM*
O=C(CCN1C(=O)/C(=C/c2ccccc2)SC1=S)NCCc1ccc(O)cc1	-11%	-12	?	16µM*	?	?
COc1ccc(CCN2C(=O)CC(Nc3ccc(N4CCOCC4)cc3)C2=O)cc1OC (stereo not given)	.	-4	7%	0%	1%	2.3µM*
CC1CCCCC1NC(=O)CCN1C(=O)C2C3C=CC(C3)C2C1=O (stereo not given)	9%	9	10%	1%	3%	-5%
CCOc1ccc(CCNC(=O)c2ccc3c(=O)n4c(nc3c2)CCCCC4)cc1	16µM*	7	-1%	?	-17%	?
O=C(CCBr)N1CCN(C(=O)CCBr)CC1	.	.	.	-34%	.	-20%
CC1=C(C)C(=O)N(c2ccccn2)C1=O	2%	17	0%[9.24 µM]	0%	8%	3%
O=C(NCc1cccnc1)c1cc(C2CCCN(S(=O)(=O)c3ccccc3)C2)on1 (stereo not given)	.	33	13%	-20%	12%	-24%
COc1cccc(NC(=O)Nc2cc(C)ccc2OC)c1	3%	-7	7%	-5%	8%	?
O=C(OCCOc1ccc(Br)cc1)c1ccc(Cl)c(S(=O)(=O)N2CCOCC2)c1	-12%	7	-11%	6%	-12%	?
Cc1cc(OC(C)C(=O)NC2CCN(Cc3ccccc3)CC2)c2c(C)cc(=O)oc2c1 (stereo not given)	1%	15	0%	-46%	1%	-25%
O=C(NC1CCN(Cc2ccc(F)cc2)CC1)c1ccccc1	9%	2	10%	-4%	22%	-27%
CCNc1nc(Nc2ccc(C)c(Cl)c2)c2cnn(C)c2n1	9.2µM*	-11	-15%	18µM*	-8%	1.6µM*
SMILES	ELG1 repair inh	IL1B secr inh	HT1080 IDH1KD tx	TDP1 cell CPT	HT1080-NT tox	TDP1 cell noCPT
O=C(NCc1ccccc1)C1=C[C@H](c2csc3ccccc23)C[C@H](OCCCCO)O1	?	-25	-12%	16µM*	-5%	18µM*
COc1ccc(NC(=O)CN(C)CC(=O)Nc2sc3c(c2C(N)=O)CCC3)cc1	21µM*	6	-3%	21µM*	-9%	?
O=C(CN(c1ccccc1)S(=O)(=O)c1ccc(F)cc1)NC1CCCCCC1	27%	10	-1%	-9%	-4%	-28%
CN(c1ccccc1)S(=O)(=O)c1ccc2c(c1)oc(=O)n2C	1%	26	-17%	-6%	-4%	3%
O=C(COC(=O)Cc1c(Cl)cccc1Cl)NCc1ccccc1	.	-2	-2%	?	3%	?
O=C1C(=C2CCCCC2)SC(=S)N1Cc1ccco1	-14%	11	?	?	-2%	16µM*
c1ccn2cc(C34CC5CC(CC(C5)C3)C4)nc2c1	1%	6	-22%	?	-15%	18µM*
CC(C)c1ccc(N=C(N)N=C(N)N)cc1	21µM*	-10	-11%	?	-4%	?
CCOC(=O)c1ccc(Nc2cc(C)nc(C)c2C(=O)OCC)cc1	?	25	-10%	?	-4%	18µM*
COC(=O)[C@@]12C[C@@H](CC(=O)N3CCOCC3)C(=O)N(Cc3cccc4ccccc34)C1=CCC(C)(C)C2	.	-26	-4%	16µM*	-12%	?
CNC(=S)N1CCc2cc(OC)c(OC)cc2C1COc1ccc(OC)cc1 (stereo not given)	-9%	0	-3%	-2%	-5%	?
CCOC(=O)C1=C(C(=O)OCC)N(CC2CCCCC2)CCC1=O	.	18	9%	-11%	0%	-19%

Screens (PubChem)
